High-throughput results as filed in PubChem BioAssay.
This is a sample that favours compounds with a hit; in the whole collection about 12% have one here.
HP1b binding inh = HTS for Inhibitors of HP1-beta Chromodomain Interactions with Methylated Histone Tails; AlphaScreen HP1-beta / biotin-H3K9me3 peptide binding; Potency, µM (titrated, usually from 114 µM), most hits filed as inhibitors; actives 0.56% (n = 390,000); AID 540317, 2011; note: nearly all actives have a fitted effect of over 70% in size
Target sequence (P83916 whole entry, looked up): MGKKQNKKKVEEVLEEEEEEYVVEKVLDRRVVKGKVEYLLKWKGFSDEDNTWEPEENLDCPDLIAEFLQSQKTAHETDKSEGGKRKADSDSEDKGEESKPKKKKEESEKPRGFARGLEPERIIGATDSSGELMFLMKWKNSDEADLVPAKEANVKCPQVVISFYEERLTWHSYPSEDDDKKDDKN
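Compound inhibition of the preformed complex between 50 nM HP1-beta and 50 nM biotinylated H3K9me3 peptide was read by AlphaScreen. Buffer was PBS pH 7.4 with 0.01% Tween-20. Incubations ran 30 min at room temperature, with 10 ug/mL donor/acceptor beads.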
BAZ2B block = qHTS Assay for Inhibitors of BAZ2B. actives 4.4% (n = 360,000). Potency, µM (top dose mostly 114 µM), actives largely listed as inhibitors. Bromodomain adjacent to zinc finger domain protein 2B (Homo sapiens), Q9UIF8. AlphaScreen BAZ2B-H3K14Ac peptide displacement; note: nearly all actives have a fitted effect of over 60% in size
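BAZ2B 50 nM plus b-H3(5-23)K14Ac 50 nM, PBS pH 7.4/0.01% Tween-20, 30 min RT; compound added (max 110 uM), 30 min RT; streptavidin donor/Ni-chelate acceptor beads 10 ug/mL final, 20 min dark; AlphaScreen read.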
G9a inh = qHTS Assay for Inhibitors of Histone Lysine Methyltransferase G9a; G9a H3K9 monomethylation, AlphaScreen, 2 h; Potency, µM (series often up to 102 µM), usual class: inhibitors; actives 8.8% (n = 350,000); AID 504332, 2011; note: nearly all actives have a fitted effect of over 75% in size
Target sequence (Q96KQ7 913-1193 limits assumed): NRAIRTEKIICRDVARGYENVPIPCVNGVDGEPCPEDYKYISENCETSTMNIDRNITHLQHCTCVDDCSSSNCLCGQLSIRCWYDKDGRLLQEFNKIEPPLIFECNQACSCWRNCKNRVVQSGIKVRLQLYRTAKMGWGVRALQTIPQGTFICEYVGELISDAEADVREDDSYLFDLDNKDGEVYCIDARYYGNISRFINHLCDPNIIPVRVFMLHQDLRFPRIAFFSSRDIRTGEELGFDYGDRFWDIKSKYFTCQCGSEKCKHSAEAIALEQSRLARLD
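AlphaScreen detection with an anti-monomethyl H3K9 antibody quantified product after a 2 h room-temperature reaction containing 500 nM biotinylated H3K9 peptide, 20 µM SAM and 20 nM enzyme, which had been preincubated 15 min with compound.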
Sfp PPTase inh = qHTS Assay for Inhibitors of Bacillus subtilis Sfp phosphopantetheinyl transferase (PPTase); 4'-phosphopantetheinyl transferase ffp (Bacillus subtilis), Q9F4F7; Biochemical Sfp PPTase activity, qHTS; Potency, µM, actives largely listed as inhibitors; actives 3.5% (n = 310,000);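 note: the enzyme is Sfp with the accession as filed and its product quenches rhodamine fluorescence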
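Reaction rates are the 30-min fluorescence difference (ex 525, em 598 nm) in wells containing 15 nM Sfp, 5 uM rhodamine-CoA and 12.5 uM BHQ-2-YbbR at pH 7.6 with 10 mM MgCl2.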
JMJD2A Tudor = qHTS Assay for Inhibitors of JMJD2A-Tudor Domain. Lysine-specific demethylase 4A (Homo sapiens), O75164. AlphaScreen JMJD2A-Tudor / H3K4me3 peptide binding. actives 4.4% (n = 390,000). Potency, µM (highest dose often 114 µM), hits mostly inhibitors; note: nearly all actives have a fitted effect of over 50% in size
A number is an active result; . = inactive; ? = inconclusive; / = no result shown; [ ] = another dose, or the depositor's remark. Calls come from the whole dose curve; as a rule, active = well fitted curve in the direction sought with a large enough effect; inconclusive = small, poorly fitted or top-dose-only effect, or another doubt; inactive = no such curve, though single readings can be large; an effect the other way counts as inactive or inconclusive.

SMILES	HP1b binding inh	BAZ2B block	G9a inh	Sfp PPTase inh	JMJD2A Tudor
Cc1cc(C)cc(NC(=O)C(=O)NCC(c2cccnc2)N2CCOCC2)c1 (centres undefined)	.	79.4µM	.	/	.
COc1ccc(Nc2nc(N3CCCCC3)c3ccccc3n2)cc1	.	?	?	50µM	?
Cc1onc(-c2ccccc2)c1-c1csc(COc2ccccc2)n1	.	.	.	.	.
COc1ccc(CC(=O)NCc2nnc(SCC(=O)c3ccc(OC)cc3)n2C)cc1	.	.	.	.	.
Cc1ccc(-c2cn3c(n2)sc2cc(C(=O)NCCCN4CCCCC4)ccc23)cc1	.	.	.	/	.
Cc1ccc(N=Nc2cc(C)ccc2O)c(C)c1	?	5.6µM	7.9µM	.	45µM
COc1cc(NC(=O)C2CC(=O)NC3=C2C(=O)CC(C)(C)C3)c(OC)cc1Cl (centres undefined)	.	.	.[12.7 µM]	.	.
CCOC(=O)c1c(NC(=O)CSc2nnnn2-c2ccc(OC)cc2)sc(C)c1C	?	.	?	5.01µM	50.1µM
COc1cc(C2C3=C(CCCC3=O)Nc3ccc4ncccc4c32)ccc1O (centres undefined)	.	.	.	.	.
COc1ccc(N=c2scc(C)n2CCCN2CCCC2=O)cc1	.	/	?	.	.
C=CCOC(=O)NC(c1ccc(F)c(F)c1)C(C(C)=O)C(=O)OC (centres undefined)	/	/	/	.	/
NC1=NC2(CCCCCC2)n2c(nc3ccccc32)N1	.	.	.	.	.
COc1cc(/C=C/C(=O)Nc2nnc(C(C)(C)C)s2)cc(OC)c1OC	?	.	4.47µM	50.1µM	.
COc1cc(C(=O)NC2CCN(CC(=O)NC3CCCCC3)CC2)cc(OC)c1OC	.	.	.	.	.
Cc1occc1C(=O)NCCc1ccc(Cl)cc1	.	.	79µM	.	.
O=S(=O)(Cc1ccccc1)NCC1CCCN(Cc2ccc(F)c(F)c2)C1 (centres undefined)	.	.	.	.	.
Cc1ccc(CSC2=Nc3ccccc3C3=NC(CC(=O)NCc4ccco4)C(=O)N23)cc1 (centres undefined)	.	50.1µM	?	35.5µM	?
COc1cccc(CNCCSc2nnnn2C)c1	.	.	56.2µM	.	.
COC(=O)c1c(NC(=O)c2cccc([N+](=O)[O-])c2)sc(C(N)=O)c1C	.	.	/	45µM	.
Cc1ccc(-c2nnc(-c3cccs3)o2)cc1	.	.	/	.	.
O=C(Oc1ccc(C(=S)N2CCOCC2)cc1)c1cccc([N+](=O)[O-])c1	.	.	22.4µM	?	.
COC(=O)C1=C(C)N=c2s/c(=C/c3ccoc3)c(=O)n2C1c1ccccc1 (centres undefined)	?	?	?	79µM	?
N#CC1=C(N)NC(SCC(=O)O)=C(C#N)C12CCCC2	.	.	35µM	56µM	.
CCCn1cnc2cc(NC(=O)c3cc(OC)c(OC)c(OC)c3)ccc21	.	.	.	/	.
O=C(C1CCCCC1C(=O)N1CCCCC1)N1CCCCC1 (centres undefined)	.	/	/	/	.
SMILES	HP1b binding inh	BAZ2B block	G9a inh	Sfp PPTase inh	JMJD2A Tudor
O=C(O)CSc1ccc2nnc(-c3cccnc3)n2n1	.	.	?	.	.
NCCSC1CC(=O)N(c2ccc(F)cc2)C1=O (centres undefined)	.	.	/	.	.
CCOC(=O)CC(=O)CSc1nccc(-c2cccnc2)n1	.	.	/	56µM	.
COc1ccc(Cl)cc1NC(=O)CN(C)C(=O)c1ccc2c(c1)CC(c1ccccc1)OC2=O (centres undefined)	.	.	?	/	?
O=C(NCc1cc([N+](=O)[O-])ccc1O)c1cccnc1Sc1ccccc1	.	?	.	.	.
C[C@H](N)c1nnc(SCc2c(Cl)cccc2Cl)o1	.	?	?	?	.
O=C1NC(c2ccccc2)=N/C1=C/c1ccco1	.	.	22.4µM	?	.
Cc1ccc(OCCOCCN2CCN(C)CC2)c(C(C)(C)C)c1	?	56µM	14µM	50µM	5.6µM
